Assay results taken from ChEMBL document CHEMBL3988442, “University of Dundee, Small-Polar-MMV Screening Library” (2021).
About 13,000 (27%) of roughly 48,000 compounds showed an effect of 50% or more. The list shows a part of the results.

System: Wolbachia pipientis
Experiment: Anti-Wolbachia Cell-Based Screen
Assay type: functional
Parameters: scale not given: in the data most compounds retested in dose-response had high values
Details: 5 µM

SMILES	Percent Effect [%]
COC(=O)C1CCN(C(=O)c2ccc(C)c(NS(C)(=O)=O)c2)CC1	-2.362
O=C(c1ccco1)N1CCC2(CC1)C(=O)Nc1ccccc12	-7.592
COC(=O)[C@H]1CN(C(=O)NC(C)C)CCN1C(=O)CSC	4.68
CC(C)COC(=O)N1[C@@H](c2ccco2)[C@@H](CO)C[C@]12CCCCNC2=O	102
CNc1cccc(C2CN(C(=O)CNS(C)(=O)=O)CCO2)n1 (stereo not given)	125.9
CNC(=O)NCC(CO)Cc1ccccc1OC(F)(F)F (stereo not given)	119.9
CNC(=O)[C@@H]1C[C@@H](N)CN1C1CCN(Cc2ccccn2)CC1	-2.984
O=S(=O)(c1cccc(F)c1)N1C[C@@H]2CC[C@H](C1)N(Cc1ccccc1)C2	7.587
O=C(CC1CCCC1)N1CCC(c2noc(-c3ccccn3)n2)CC1	138.8
CCN(C(=O)NCCc1ccc(C)cc1C)C(C)CS(C)(=O)=O (stereo not given)	-11.16
OCc1nnc2n1CCN(c1cnccn1)C2	108
COc1ccccc1CN1C(=O)O[C@@H]2CN(c3nc(C)cnc3C)C[C@@H]21	-4.864
Cc1ccnc(CC(C)N(C)c2cc(C3CCNCC3)nc(C)n2)c1 (stereo not given)	6.994
O=C(c1cn(CC(=O)N2CCCCCC2)c2ccccc12)C1CC1	-6.817
Cc1ccc(CNc2ccc(N3CCC(CO)CC3)cn2)o1	-69.41
CS(=O)(=O)N1CCC(Oc2cnccn2)CC1	-17.13
Cc1ccc(C(=O)NCCCS(=O)(=O)c2ccccc2)c(=O)[nH]1	14.19
Nc1no[n+]([O-])c1C(=O)NCc1cccnc1	115
Cc1ccc(CN2CCOC3(CCCN(C(=O)c4ccco4)C3)C2)o1 (stereo not given)	-7.626
CCOCc1nc2c(c(NC(CC)c3ccnn3C)n1)CCNCC2 (stereo not given)	-1.595
N#Cc1cccc(CN2CC[C@@H]3CO[C@@H](CN4CCCC4)[C@@H]3C2)c1.O=C(O)C(F)(F)F.O=C(O)C(F)(F)F	-0.4401
CN(CCNC(=O)Nc1cnn(C)c1)Cc1ccc(F)cc1	113

SMILES	Percent Effect [%]
Cl.Cn1nc(C2CCN(C(=O)CN3CCCCC3)CC2)c2cccnc21	113.3
CCC(CC)c1nnc(NC(=O)NC(C)Cn2cccn2)s1 (stereo not given)	102.8
CS(=O)(=O)N1CCO[C@@H]2CN(C(=O)c3cccnc3)C[C@@H]2C1	94.69
CSCC[C@@H](CO)Nc1nc(-c2ccccn2)nc2c1c(C)nn2C	-12.31
CCN(C(=O)c1ccc2nnc(C3CCN(C(C)=O)C3)n2c1)C(C)C (stereo not given)	-2.519
CC(C)c1nnc2n1CCN(C(=O)CN1CCc3sccc3C1)C2	4.372
NC(=O)NCC1CCCCN1Cc1nc(-c2ccco2)no1 (stereo not given)	116.5
Cc1ccc(CN(Cc2ncc[nH]2)C2CC(C)(C)NC(C)(C)C2)o1.O=C(O)CC(O)(CC(=O)O)C(=O)O	124
CN(CC(=O)NS(=O)(=O)c1cccs1)Cc1ccccc1	-0.04031
CCN(Cc1ccccc1)Cc1nc2c(cnn2C)c(=O)[nH]1	106.9
Cn1cc(CN2CCCC3(CCN(C(=O)c4cnccn4)C3)C2)cn1.O=C(O)C(F)(F)F.O=C(O)C(F)(F)F (stereo not given)	-36.61
CC(=O)N1Cc2ccccc2CC1C(=O)Nc1ccc(C)cn1 (stereo not given)	-8.335
Cc1cccc2c1OCCCC2NCc1nccn1Cc1ccccc1 (stereo not given)	-13.33
COCc1ccccc1C(=O)N1CCN(C2=NCC(C)(C)S2)CC1	-20.33
O=C(O)C(F)(F)F.O=C([C@H]1C[C@@H]2CCN(c3cccc(F)c3)C[C@H]2O1)N1CCCCO1	96.52
O=C(CCO)N1CCOC2(CCCN(C(=O)c3ccco3)C2)C1 (stereo not given)	-2.214
Cc1ccsc1CNC(=O)c1ccc(N2CCNC2=O)cc1	1.647
COCCN1CCCC(O)(CN2CCN(c3cnccn3)CC2)C1=O (stereo not given)	-3.22
CCOc1ccc(CN2C(=O)CC(CC)(CC)C2=O)nc1	8.891
COc1ccccc1CN(C)C(=O)CN1C(=O)OC[C@@H]1c1ccccc1	-5.71
Cc1cc(C(=O)N2CCCC3(C=Cc4ccccc4O3)CC2)cc(=O)[nH]1 (stereo not given)	7.842
FC(F)(F)CCc1ccnc(NC2CCOC2)n1 (stereo not given)	0.7283

SMILES	Percent Effect [%]
CN(C(=O)c1ccncc1F)c1ccccc1S(C)(=O)=O	0.2118
CCn1c(C2CCCN(C(=O)c3ccc[nH]3)C2)nn(CCN(C)C)c1=O (stereo not given)	-8.209
COCC(=O)N1CCn2c(Cn3cncn3)cnc2C1C (stereo not given)	79.44
O=C(O)C(F)(F)F.O=C(O)C(F)(F)F.c1csc(CN2CCCC3(COCCN(Cc4c[nH]nn4)C3)C2)c1 (stereo not given)	-6.971
O=C(Nc1cccnc1-n1cncn1)N(C1CCCC1)C1CC1	-11.98
CCc1nc(N)nc(NCCC(=O)NC2CCCCC2)c1C	10.22
CC(C)(C)OC(=O)NCC1CCCCN1Cc1cccc(C(N)=O)c1 (stereo not given)	-2.516
O=C(NCCc1ccn(-c2ccc(F)cc2)n1)C1CCCOC1 (stereo not given)	-15.61
COc1ccc(F)c(CN2CCC(c3cc(O)nc(C)n3)C2)c1.O=C(O)CC(O)(CC(=O)O)C(=O)O (stereo not given)	-11.82
CCNC(=O)CCS(=O)(=O)Cc1ccn(-c2cccc(F)c2)n1	-7.781
CCc1noc(C(C)N2CCN(Cc3cnc(C)cn3)CC2)n1 (stereo not given)	14.64
COCCO[C@H]1COCCN(Cc2ccc(OC)cc2)C1	-5.552
Fc1cccc(-n2cc(CN3CCCCC3CCn3ccnc3)cn2)c1 (stereo not given)	-14.22
Cc1ccc(C#N)c(N2CCC(c3nccn3Cc3cscn3)CC2)n1	-1.954
Cc1ccnc(C(=O)N2C[C@@H]3CN(S(C)(=O)=O)CCO[C@@H]3C2)c1.O=C(O)C(F)(F)F	-16.56
O=C(NCc1cccs1)C1CCCN(c2cc(-n3cncn3)ncn2)C1 (stereo not given)	-5.792
Cc1cnn(CC2CCN(c3cc(C(C)C)nc4ccnn34)CC2)c1	-2.497
Cc1ccc(-c2ccc(=O)n(CC(=O)Nc3nccs3)n2)cc1	124.1
NC(=O)C(NC(=O)CCc1ccc(Cl)s1)c1ccccc1 (stereo not given)	7.544
CC(C)c1nc(C2CCCN(c3nccc(N4CCCC4)n3)C2)no1 (stereo not given)	-3.198
Cn1c(NCCC(=O)N2CCCC2)c(C#N)c(=O)n(C)c1=O	17.52
